E coli growth-1 = E. coli growth inhibition, primary screen, OD600 | Escherichia coli growth, 23 h; active compounds read low | OD600 absorbance (test concentration not listed) | 0.21% of 330,000 active;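 active means OD600 absorbance below the run mean of sample wells minus 3.6 SD, in any replicate, cut at about 0.56 in these data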
Tat transport = E. coli Tat export inhibitors, primary screen, MC4100, TorA-mCherry reporter, fluorescence, single point; 0.036% of 340,000 active; AID 488895, 2010; inhibition, % at 10 µM;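 active means mean replicate inhibition at least 50% and at least half of replicates individually reaching 50%; inconclusive means only one of the two criteria met; inactive means neither criterion met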;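 further: exported cargo escapes ClpAP degradation while cytoplasmic cargo is degraded and loses fluorescence; 0% = median of neutral control wells and 100% = median of NaSCN control wells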
E coli growth-2 = E. coli V3065 growth inhibition, primary screen, counter-screen for AddAB inhibitor project, absorbance, OD600; 18 h; inhibition, % at 11.9 µM; 0.27% of 330,000 active; AID 449728, 2010;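 active means inhibition above the campaign's mean inhibition across all tested compounds plus 3 SD, cut at about 9.9% in these data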;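 further: uninfected addAB+ strain grown without phage in ampicillin broth; 0% = DMSO wells and 100% = ciprofloxacin 0.95 µg/ml wells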
phage Ecoli inh = growth loss of phage-infected E. coli, primary screen, RecBCD inhibitor project, absorbance, with phage, HTS; inhibition, % at 11.9 µM; 0.26% of 360,000 active; AID 651602, 2012; in the data active means inhibition above about 11%
AddAB inh = growth inhibition of E. coli expressing H. pylori AddAB, primary screen, AddAB inhibitor project, absorbance; inhibition, % at 11.9 µM; 0.29% of 330,000 active; in the data active means inhibition above about 12%;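 further: 0% = vehicle wells of infected cells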
AddAB conf = growth loss of phage-infected E. coli expressing H. pylori AddAB, confirmation, AddAB inhibitor project, absorbance, E. coli V3065, T4 phage, triplicate. OD; T4 phage with gene 2 nonsense mutations. shares compounds with AddAB inh. inhibition, % at 11.9 µM. 64% of 880 active;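 active means mean inhibition above a set limit taken from the earlier primary screen, cut at about 13% in these data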;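 further: higher means less bacterial growth since AddAB block lets phage replicate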
RecBCD counter = growth loss of RecBCD+ E. coli with mutant T4 phage, counter-screen for AddAB inhibitor project, absorbance, V66 E. coli; shares compounds with AddAB inh; OD growth; inhibition, % at 11.9 µM; 73% of 880 active; AID 488955, 2010;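 active means mean inhibition above the mean of solvent-only control wells plus 3 SD, cut at about 4% in these data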;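 further: optical density read after an 18 h incubation at 37 °C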
Bact viability = bacterial viability inhibition counter-screen, confirmation, counter-screen for AddAB inhibitor project, absorbance; shares compounds with AddAB inh; absorbance (AddAB counterscreen); inhibition, % at 11.9 µM; 35% of 880 active; AID 488956, 2010; in the data active means inhibition above about 25%
The depositor's hits bear a star; ? = inconclusive; . = not tested or not shown. Compounds with a hit are over-represented: about 0.5% of the library has one in this group of screens.

SMILES	E coli growth-1	Tat transport	E coli growth-2	phage Ecoli inh	AddAB inh	AddAB conf	RecBCD counter	Bact viability
COC(=O)C1=CC(C(=O)OC)C2C3=C(C(=O)C2(C)C)C(C)n2c(=O)n(-c4ccccc4)c(=O)n2C3C1 (configuration not stated)	0.7	.	.	.	.	.	.	.
COCc1ccccc1C1=CC(=O)CC(c2ccc(F)cc2)C1 (configuration not stated)	0.68	.	.	.	.	.	.	.
O=[N+]([O-])c1cnc(Sc2ccncn2)s1	0.43*	-13	12*	10	81*	98*	8.7*	35*
CCCOc1ccccc1/C=N/Nc1ccnc(=O)[nH]1	.	4	21*	1	13*	100*	4	68*
CCCS(=O)(=O)c1c(S(=O)(=O)CCC)c2c(C)cccn2c1C(=O)N/N=C/c1cc(O)cc(O)c1	.	-6	8	10	14*	4	6.0*	0
COC(=O)C1=C(C)N(CC2CC2)C(=NCCN2CCOCC2)NC1c1ccccc1 (configuration not stated)	0.67	.	.	.	.	.	.	.
O=[N+]([O-])c1ccc(C=Nn2c(CO)nc3ccccc32)s1	0.71	.	.	.	.	.	.	.
CCOc1ccc(CN(C)Cc2cc(=O)oc3cc(C)c(Cl)cc23)cc1	0.69	3	15*	2	20*	-1	-1	-3
CCOc1ccc(OCC(=O)Nc2ccccc2C(F)(F)F)cc1	0.71	2	0	4	-1	.	.	.
COc1ccc(-c2nc(C(N)=O)c3[nH]c(=O)n(-c4ccccc4OC)c3n2)c(OC)c1	0.77	3	18*	-1	43*	-2	-2	-4
OC(CNCC(c1ccc(Cl)cc1Cl)c1c[nH]c2ccccc12)c1ccccc1 (configuration not stated)	0.45*	-15	-3	4	-1	.	.	.
O=C(NCC1CC1(Cl)Cl)Nc1ccc(Cl)c(Cl)c1 (configuration not stated)	0.43*	-5	6	9	13*	12	13*	2
Cc1ccc(-c2nc3ccccc3c(=O)n2O)cc1	0.64	2	-2	-1	-1	.	.	.
COc1cc(C=C2NC(=O)NC2=O)cc(Br)c1OCc1ccccc1	0.68	.	.	.	.	.	.	.
CC(C)CC(NC(=O)c1nc[nH]c1C(=O)NCCCCCN)C(=O)OCc1ccccc1 (configuration not stated)	0.69	.	.	.	.	.	.	.
Cc1cc(Cl)ccc1OCCCC(=O)NNC(=O)c1ccccc1O	0.71	2	8	10	17*	8	8.7*	8
S=C(Nc1ccc(Oc2ccc(NC(=S)NC3CCCCC3)cc2)cc1)NC1CCCCC1	0.68	2	5	0	4	.	.	.
COc1ccc(CN2C(CC(=O)O)c3cc(F)ccc3S2(=O)=O)cc1 (configuration not stated)	0.66	.	.	.	.	.	.	.
O=C(N/N=C/c1cc([N+](=O)[O-])ccc1O)c1cccc2cc[nH]c12	.	-3	10*	5	14*	3	7.0*	-1
CCOC(=O)N1CCN(c2cc(=O)n(-c3ccc(C)cc3)c(=O)[nH]2)CC1	0.79	3	22*	2	97*	-2	0	-3
O=C(Nc1ncc([N+](=O)[O-])s1)C1CC(=O)N(c2ccc(F)cc2)C1 (configuration not stated)	0.56	-6	-3	1	4	.	.	.
Cc1ccc(/C=C/C(=O)c2ccccc(=O)c2O)cc1C	0.69	5	7	4	13*	6	6.1*	5
COc1cc(NC(=O)c2ccc([N+](=O)[O-])o2)ccc1NC(=O)c1ccco1	0.69	-3	12*	8	16*	74*	6.7*	22
CN(C)C1=NCC(Cc2ccccc2)N1CCCCc1ccccc1 (configuration not stated)	0.7	.	.	.	.	.	.	.
O=C1CCCC2=C1C(c1ccc(Cl)cc1)C1C(=O)c3ccccc3C1=N2 (configuration not stated)	0.66	-1	-3	0	1	.	.	.
